Measurements as given in PubChem BioAssay (NCATS).
Where “and” joins values, the source holds several entries; their conditions need not be identical. Equal entries are not always repeated. Inconclusive results are not listed. Entries that show only a call come without a potency. Values without a mark were called inactive. Calls of active or inactive are those of the source. The call rests on the fitted dose curve; in most records, active means well fitted curve in the direction sought with a large enough effect; inconclusive means small, poorly fitted or top-dose-only effect, or another doubt; inactive means no such curve, though single readings can be large; an effect the other way counts as inactive or inconclusive.

Legend:
[1] = Quantitative highthroughput screen to assess conditional lethalithy of NOMO1 cells grown in RPMI1640 with untreated serum (RPMI+s) (AID 1963876); further: nearly all actives have a fitted effect of over 35% in size; further: potency means the concentration at half of the fitted maximal effect
How it was run: (§1)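 Each medium arm—HPLM with 10% dialyzed FBS, or RPMI1640 with 5 mM glucose and 10% untreated or dialyzed FBS—was screened against an 11-point, 3-fold compound titration for 48 h at 37 °C, with CellTiter-Glo luminescence as endpoint.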

[2] = Quantitative highthroughput screen to assess conditional lethalithy of P12 Ichikawa cells grown in Human Plasma-Like Medium with dialyzed fetal bovine serum (HPLM+ds) (AID 1963879); details: Potency: viability; further: nearly all actives have a fitted effect of over 35% in size; further: potency means the concentration at half of the fitted maximal effect; on viability: series mostly up to about 46 µM
How it was run: as §1

[3] = Quantitative highthroughput screen to assess conditional lethalithy of P12 Ichikawa cells grown in RPMI1640 with untreated serum (RPMI+s) (AID 1963881); details: Potency: viability; further: nearly all actives have a fitted effect of over 35% in size; further: potency means the concentration at half of the fitted maximal effect; on viability: series mostly up to about 46 µM
How it was run: as §1

[4] = Quantitative highthroughput screen to assess conditional lethalithy of SEM cells grown in RPMI1640 with dialyzed fetal bovine serum (RPMI+ds) (AID 1963884); further: nearly all actives have a fitted effect of over 35% in size; further: potency means the concentration at half of the fitted maximal effect; on viability: series mostly up to about 46 µM
How it was run: as §1

[5] = Cellular viability qHTS for adrenocortical cancer (ACC) cell line NCI-H295R (AID 1963990); further: nearly all actives have a fitted effect of over 60% in size
How it was run: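 Compound titrations (up to 46 uM final) are applied to NCI-H295R cultures for 48 h at 37C. Viable cell number is estimated by CellTiter-Glo signal, normalised to DMSO and doxorubicin controls.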

[6] = Quantitative highthroughput screen to assess conditional lethalithy of SEM cells grown in Human Plasma-Like Medium with dialyzed fetal bovine serum (HPLM+ds) (AID 1963882); further: nearly all actives have a fitted effect of over 35% in size; further: potency means the concentration at half of the fitted maximal effect; on viability: series mostly up to about 46 µM
How it was run: as §1

[7] = Quantitative highthroughput screen to assess conditional lethalithy of P12 Ichikawa cells grown in RPMI1640 with dialyzed fetal bovine serum (RPMI+ds) (AID 1963880); details: Potency: P12-Ichikawa viability; further: nearly all actives have a fitted effect of over 35% in size; further: potency means the concentration at half of the fitted maximal effect
How it was run: as §1

[8] = Quantitative highthroughput screen to assess conditional lethalithy of SEM cells grown in RPMI1640 with unreated serum (RPMI+s) (AID 1963883); further: nearly all actives have a fitted effect of over 35% in size; further: potency means the concentration at half of the fitted maximal effect
How it was run: as §1

[9] = Cellular viability qHTS for adrenocortical cancer (ACC) cell line SW-13 (AID 1963989); details: SW-13 ACC cells viability, CellTiter-Glo, 48 h; activity (max response): active compounds read low;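 further: cells grown in serum-free medium with ITS supplement; nearly all actives have a fitted effect of over 65% in size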
How it was run: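 48 h treatment, SW-13 in ITS/DMEM serum-free; doses up to 46 uM; readout CellTiter-Glo luminescence; curve fit four-parameter logistic.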

Row | Structure (SMILES) | Potency [1] | Potency [2] | Potency [3] | Potency [4] | Potency [5] | Potency [6] | Potency [7] | Potency [8] | activity (max response) [9]
1 | O=c1c(-c2ccc(O)cc2)coc2cc(O)cc(O)c12 | inactive | inactive | inactive | inactive | inactive | – | – | – | –
2 | Cc1[nH]c(C=C2C(=O)Nc3ccc(S(=O)(=O)Cc4c(Cl)cccc4Cl)cc32)c(C)c1C(=O)N1CCC[C@H]1CN1CCCC1 | inactive | inactive | inactive | – | – | 2350 nM (active) | – | – | –
3 | COc1cc(C(C)=O)ccc1OCCCN1CCC(c2noc3cc(F)ccc23)CC1 | inactive | inactive | inactive | – | inactive | inactive | inactive | inactive | –
4 | CC(C)(C)NC(=O)[C@H]1CC[C@H]2[C@@H]3CC[C@H]4NC(=O)C=C[C@]4(C)[C@H]3CC[C@]12C | 2350 nM (active) | 10500 nM (active) | 11800 nM (active) | inactive | inactive | inactive | – | inactive | -6.83% and 2.59%
5 | OCCN1C[C@H](O)[C@@H](O)[C@H](O)[C@@H]1CO | 105 nM (active) | 2640 nM (active) | – | inactive | – | inactive | 2960 nM (active) | – | –
6 | O=C(O)CCC1CCC(c2cc(F)ccc2F)(S(=O)(=O)c2ccc(Cl)cc2)CC1 (stereo unspecified) | 1480 nM (active) | 8330 nM (active) | 9350 nM (active) | inactive | inactive | inactive | 14800 nM (active) | – | -1.6%
7 | CCCNC(=O)[C@H]1O[C@H]1C(=O)N[C@H](C(=O)N1CCC[C@@H]1C(=O)OC)C(C)CC (stereo partly specified) | 13200 nM (active) | – | 16600 nM (active) | 16600 nM (active) | – | 20900 nM (active) | 16600 nM (active) | 14800 nM (active) | –
8 | C=C1C(=O)OC2C=C(C)CCC=C(C)CCC12 (stereo unspecified) | inactive | – | – | 23500 nM (active) | – | – | – | – | –
9 | CCC(=C(c1ccccc1)c1ccc(OCCN(C)C)cc1)c1ccccc1 | inactive | inactive | inactive | – | – | 23500 nM (active) | – | – | –
10 | CC(=O)C1=C(O)C=C2Oc3c(C(C)=O)c(O)c(C)c(O)c3C2(C)C1=O (stereo unspecified) | 296 nM (active) | 1480 nM (active) | 1320 nM (active) | – | – | – | 2960 nM (active) | inactive | –
11 | COc1ccc(CCC(=O)c2c(O)cc(O[C@@H]3O[C@H](CO)[C@@H](O)[C@H](O)[C@@H]3O[C@@H]3O[C@@H](C)[C@H](O)[C@@H](O)[C@@H]3O)cc2O)cc1O | 13200 nM (active) | – | inactive | – | – | inactive | inactive | inactive | –
12 | CC=CC[C@@H](C)C(=O)[C@H]1C(=O)N[C@@H](C(C)C)C(=O)N(C)CC(=O)N(C)[C@@H](CC(C)C)C(=O)N[C@@H](C(C)C)C(=O)N(C)[C@@H](CC(C)C)C(=O)N[C@@H](C)C(=O)N[C@H](C)C(=O)N(C)[C@@H](CC(C)C)C(=O)N(C)[C@@H](CC(C)C)C(=O)N(C)[C@@H](C(C)C)C(=O)N1C | inactive | – | – | – | – | – | – | 14800 nM (active) | –
13 | O=S(=O)(N=Cc1c(O)ccc2ccccc12)c1cccs1 | inactive | 16600 nM (active) | inactive | inactive | – | – | inactive | – | –
14 | CNC1[C@H](O)C(O[C@@H]2C(O)C(O[C@H]3O[C@H]([C@@H](C)NC)CC[C@H]3N)[C@@H](N)C[C@H]2N)OC[C@]1(C)O (stereo partly specified) | inactive | inactive | inactive | inactive | – | inactive | inactive | – | –
15 | CC(=O)N1CCN(c2ccc(OCc3nn(C)c(C)c3-c3cccc4c(CCCOc5cc(C)c(Cl)c(C)c5)c(C(=O)O)n(Cc5cccnc5)c34)cc2)CC1 | inactive | – | – | 20900 nM (active) | – | – | – | 18700 nM (active) | –
16 | Cc1ccc(O)c(C(CCN(C(C)C)C(C)C)c2ccccc2)c1 (stereo unspecified) | inactive | inactive | inactive | inactive | inactive | inactive | inactive | inactive | 1.99%
17 | CC(C)(C(=O)NCC(F)(F)C(F)(F)F)C(=O)N[C@@H]1C(=O)Nc2ccccc2-c2ccccc21 | 935 nM (active) | 2640 nM (active) | – | – | inactive | – | – | 16600 nM (active) | -5.79%
18 | O=C1NC(=O)[C@@H](c2cn3c4c(cccc24)CCC3)[C@H]1c1c[nH]c2ccccc12 | 1870 nM (active) | 1480 nM (active) | – | – | – | – | – | 590 nM (active) | –
19 | O=C(NC1CCOCC1)c1ccc(-c2cc(-c3cn[nH]c3-c3ccccn3)ccn2)cc1 | inactive | inactive | – | inactive | inactive | inactive | inactive | inactive | 6.28%
20 | COc1cc2nc(N3CCN(C(=O)C4COc5ccccc5O4)CC3)nc(N)c2cc1OC (stereo unspecified) | inactive | – | inactive | inactive | – | – | inactive | inactive | –
21 | CC(C)(C)c1[nH]cnc1C=c1[nH]c(=O)c(=Cc2ccccc2)[nH]c1=O | 6.8 nM (active) | 6.1 nM (active) | 8.6 nM (active) | 6.1 nM (active) | – | 4.8 nM (active) | 10.8 nM (active) | – | –
